Rows were chosen to be rich in hits. Some 3.7% of all compounds tested hit in one or more screens of this group.
HTT ATP protect = cytoprotection in Huntington HTT-Q103 PC12 cell model; Potency, µM (doses to about 56.4 µM), inactives show cytoprotection (ATP increase), hits mostly activators; hit rate 0.14% among 230,000; PC12 HTT-Q103 induced, cytoprotection, ATP luminescence, 40 h; further: % of control where 0% means no effect; nearly all actives have a fitted effect of over 45% in size
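Readout: ATPlite luminescence (ATP level). Model: stable PC12, inducible Htt exon1 Q103-GFP. Inducer: tebufenozide, 100 nM final. Compounds: dose series. No G418 in medium.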
Tau fibril FP = blocks human tau fibril formation measured by polarization; P10636; K18 P301L tau heparin fibrillization, Alexa594 FP, 6 h; Potency, µM (titrated, usually from 57.7 µM), for the others: at the top dose activity, negative = inhibition, most hits filed as inhibitors; hit rate 0.39% among 280,000; AID 1468; further: on the % scale 0 is the no-effect control and ±100 the full control effect; nearly all actives have a fitted effect of over 55% in size
Target sequence (P10636 561-689 P618L limits assumed): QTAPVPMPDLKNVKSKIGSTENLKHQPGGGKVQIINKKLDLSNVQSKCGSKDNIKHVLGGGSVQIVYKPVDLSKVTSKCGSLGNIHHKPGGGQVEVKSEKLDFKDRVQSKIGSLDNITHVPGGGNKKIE
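K18 P301L tau (15 uM unlabeled/0.24 uM Alexa 594-labeled, final) + compound + heparin 20 uM final; 100 mM NaOAc pH 7; 6 hr 37 C; ThT 30 uM final added, 1 hr RT; FP ex 555/em 632 nm.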
HTT aggregate = mutant huntingtin aggregation inhibition; PC12 HttQ103-GFP aggregates, Acumen cytometry, 40 h; hit rate 1.1% among 220,000; Potency, µM (series often up to 46.1 µM), for the others: top-dose activity change, negative = inhibition, hits mostly inhibitors; further: on the % scale 0 is the no-effect control and ±100 the full control effect; nearly all actives have a fitted effect of over 60% in size
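PC12 cells with ecdysone-inducible HTT exon1 Q103-GFP, induced by 100 nM tebufenozide, given compounds in a concentration series. GFP aggregates (1–25 um, 6 SD above background) counted in lysates by laser-scanning cytometry, 488 nm excitation.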
Tau fluor cs = counter-screen for tau fibril formation inhibitors. Potency, µM (top dose mostly 57.7 µM), for the others: top-dose activity change, negative = decrease. tau K18 P301L Alexa594 fluorescence, heparin fibrillization. hit rate 0.93% among 280,000. AID 1463; further: on the % scale 0 is the no-effect control and ±100 the full control effect; nearly all actives have a fitted effect of over 55% in size
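Human K18 P301L tau (15 uM unlabeled plus 0.24 uM Alexa 594-labeled, final) in 100 mM sodium acetate pH 7 was mixed with compound and 20 uM heparin and incubated 6 hr at 37 C.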
Tau fibril ThT = blocks human tau fibril formation measured by thioflavin T. recombinant tau K18 P301L (four-repeat tau fragment), heparin-induced fibrillization, ThT fluorescence. Potency, µM (top dose mostly 57.4 µM), for inactives: at the highest dose activity, negative = inhibition, actives largely listed as inhibitors. hit rate 2.1% among 270,000. P10636; further: on the % scale 0 is the no-effect control and ±100 the full control effect; nearly all actives have a fitted effect of over 55% in size
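Heparin-induced (20 uM) aggregation of recombinant human K18 P301L tau, 15 uM unlabeled with 0.24 uM labeled, pH 7 acetate buffer, 6 hr at 37 C with compound. Fibrils quantified by 30 uM ThT fluorescence after 1 hr ambient incubation.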
An asterisk follows results filed as active; ! = not active in a repeat; [ ] = remark or other dose. The call rests on the fitted dose curve; in most records, active means well fitted curve in the direction sought with a large enough effect; inconclusive means small, poorly fitted or top-dose-only effect, or another doubt; inactive means no such curve, though single readings can be large; an effect the other way counts as inactive or inconclusive. Potency means the concentration at half of the fitted maximal effect.

Results for Cc1ccc(/C=C/C(=O)Nn2cnnc2)cc1 ?
HTT ATP protect: 16%; Tau fibril FP: inconclusive; HTT aggregate: -19%; Tau fluor cs: -15%; Tau fibril ThT: 14µM*

What do the screens show for `CS(=O)(=O)N1CCN(c2ccc(NC(=O)c3ccc([N+](=O)[O-])o3)cc2)CC1`?
HTT ATP protect: -68%; Tau fibril FP: 7%; HTT aggregate: inconclusive; Tau fluor cs: -25%; Tau fibril ThT: inconclusive

What do the screens show for `COc1ccc(C(=O)N/N=C/c2cc3ccccc3[nH]c2=S)cc1`?
HTT ATP protect: -3%[10 µM]; Tau fibril FP: -7%; HTT aggregate: -28%; Tau fluor cs: inconclusive; Tau fibril ThT: 4µM*

What do the screens show for `COc1ccc(CCNCC(O)Cn2c3ccccc3c3ccccc32)cc1OC` (stereo not given)?
HTT ATP protect: -31%; Tau fibril FP: -4%; HTT aggregate: inconclusive; Tau fluor cs: -29%; Tau fibril ThT: -12%

What do the screens show for `Cc1cc2cc(C(c3nnnn3Cc3ccco3)N3CCc4ccccc43)c(=O)[nH]c2cc1C` (stereo not given)?
HTT ATP protect: -32%; Tau fibril FP: inconclusive; HTT aggregate: -4%; Tau fluor cs: -28%; Tau fibril ThT: 25µM*

Results for Nc1ccc(S(=O)(=O)NCc2nccs2)cc1 ?
HTT ATP protect: 17%[10 µM]

Results for CC(C)(C)OC(=O)[C@H](Cc1ccccc1)NC(=O)c1[nH]cnc1C(=O)Nc1ccc(Cl)cc1 ?
HTT ATP protect: 8%[10 µM]; Tau fibril FP: 13µM*; HTT aggregate: 6%[9.22 µM]; Tau fluor cs: inconclusive; Tau fibril ThT: 15%

Results for Cc1cc(C)cc(N(CC(=O)O)S(=O)(=O)c2cccnc2)c1 ?
HTT ATP protect: -8%

How did CCN(CC)c1nc2c(S(=O)(=O)c3ccccc3)nnn2c2ccc(Cl)cc12 do in these assays?
Tau fibril FP: -1%; Tau fluor cs: -22%; Tau fibril ThT: -11%

How did O=C(CN1C(=O)/C(=C/c2cccc(Br)c2)SC1=S)Nc1cccnc1 do in these assays?
HTT ATP protect: 22%; Tau fibril FP: inconclusive; HTT aggregate: 5%; Tau fluor cs: 8.9µM*[quencher]; Tau fibril ThT: inconclusive

Results for Nc1c[n+](N2CCOCC2)no1 ?
HTT ATP protect: -23%; Tau fibril FP: inconclusive; Tau fluor cs: -21%; Tau fibril ThT: 7.1µM*

What do the screens show for `CN(CC(=O)O)Cc1c[nH]c2ccccc12`?
HTT ATP protect: 6%[10 µM]

How did N#CCCCS(=O)(=O)c1nc2ccccc2s1 do in these assays?
HTT ATP protect: inconclusive; Tau fibril FP: 2%; Tau fluor cs: -6%; Tau fibril ThT: -10%

Results for COc1ccc(CCNC(=O)c2cc3c(=O)n(C)c4cc(Cl)ccc4c3s2)cc1OC ?
Tau fibril FP: -3%; Tau fluor cs: -5%; Tau fibril ThT: -8%

Results for COc1cc(OC)cc(-c2nc3nc(C)c(CCC(=O)Nc4ccc(F)cc4F)c(C)n3n2)c1 ?
Tau fibril FP: -8%; Tau fluor cs: inconclusive; Tau fibril ThT: inconclusive

What do the screens show for `CCOC(=O)c1c(C)[nH]c(C)c1S(=O)(=O)N1CCCC(C(=O)Nc2cccc(CC)c2)C1` (stereo not given)?
Tau fibril FP: -3%; Tau fluor cs: -26%; Tau fibril ThT: 1%

How did Nc1nc(-c2cccnc2)cc(-c2cc(-c3cccnc3)nc(N)n2)n1 do in these assays?
HTT ATP protect: 0%[10 µM]

What do the screens show for `CN(C)c1ccc(-c2ccc3ncnc(-n4ccnc4)c3c2)cc1`?
HTT ATP protect: 3.2µM*

How did COc1cccc(-c2ccc3c(N)c(C(=O)c4ccc(F)cc4)sc3n2)c1 do in these assays?
Tau fibril FP: inconclusive; Tau fluor cs: 3.2µM*[quencher]; Tau fibril ThT: inconclusive

How did O=C(C1=C(O)/C(=C/c2ccc(O)cc2)CCC1)C(F)(F)F do in these assays?
HTT ATP protect: 24%[1.9 µM]; Tau fibril FP: inconclusive; HTT aggregate: inconclusive; Tau fluor cs: inconclusive; Tau fibril ThT: 28µM*

What do the screens show for `N#Cc1c(NC(=O)CCC(=O)O)sc2c1CCCCC2`?
HTT ATP protect: 4%[10 µM]; Tau fibril FP: inconclusive; HTT aggregate: 1%[9.22 µM]; Tau fluor cs: -13%; Tau fibril ThT: 20µM*

How did CC1=Nc2nc(N3CCCCC3)c(C#N)c3c4c(nc(c23)N1)N(c1ccc(C(C)C)cc1)C(=O)C4 do in these assays?
HTT ATP protect: 15%[10 µM]; Tau fibril FP: inconclusive; HTT aggregate: -18%; Tau fluor cs: -30%; Tau fibril ThT: 13µM*

What do the screens show for `c1ccc2c(c1)oc1c(NCc3ccc4c(c3)OCO4)ncnc12`?
HTT ATP protect: 4%[10 µM]; Tau fibril FP: 1%; HTT aggregate: 11µM*; Tau fluor cs: -14%; Tau fibril ThT: -14%

How did COc1ccccc1N1CCN(Cc2cc(Br)c(O)c3ncccc23)CC1 do in these assays?
HTT ATP protect: -50%; Tau fibril FP: 6%; HTT aggregate: 10µM*; Tau fluor cs: inconclusive; Tau fibril ThT: inconclusive

How did COc1ccc(C(=O)NCCn2cc(SCC(=O)Nc3ccc(F)cc3)c3ccccc32)cc1 do in these assays?
Tau fibril FP: inconclusive; Tau fluor cs: 14µM*[quencher]; Tau fibril ThT: inconclusive

Results for O=C(NCc1ccco1)c1ccc2ccccc2c1 ?
HTT ATP protect: -18%; Tau fibril FP: inconclusive; HTT aggregate: -8%; Tau fluor cs: -15%; Tau fibril ThT: -17%

Results for O=C(O)CSCCc1ccccc1 ?
HTT ATP protect: -22%[10 µM]

Results for CO/N=C/c1ccc(Sc2ccccc2N)c([N+](=O)[O-])c1 ?
HTT ATP protect: 7%; Tau fibril FP: 5%; HTT aggregate: -15%; Tau fluor cs: 28µM*[quencher]; Tau fibril ThT: inconclusive

Results for COc1cccc(C2SCC(=O)N2c2ccc(Cl)cc2)c1OC (stereo not given) ?
HTT ATP protect: 10%[10 µM]; Tau fibril FP: inconclusive; HTT aggregate: 22%; Tau fluor cs: 1%; Tau fibril ThT: 1%

Results for CCc1ccc2oc(-c3cc(NC(=O)c4cccs4)ccc3Cl)nc2c1 ?
Tau fibril FP: 13µM*; Tau fluor cs: inconclusive; Tau fibril ThT: -8%

Results for CCOc1ccc(Nc2ccc(N3C(=O)CCC3=O)cc2[N+](=O)[O-])cc1 ?
HTT ATP protect: -4%; Tau fibril FP: -5%; HTT aggregate: -18%; Tau fluor cs: inconclusive; Tau fibril ThT: 5µM*
